The text below walks through data of PubChem BioAssay (NCATS).

SMILES strings stand for the structures. Records with an inconclusive call do not appear. A number with no mark means an inactive call. Activity calls are given as the source filed them. Calls come from the whole dose curve; as a rule, active = well fitted cell-killing curve with a large enough effect; inconclusive = small, poorly fitted or top-dose-only effect, or effect the other way; inactive = flat fitted curve, though single readings scatter.
% is set by controls: 0 for no effect and ±100 for the full control effect; potency is the fitted concentration of half-maximal effect.

In the experiment the test system is CAOV3. The experiment can be described thus: Primary qHTS to identify gynecologic anti-cancer compounds using libraries of approved drugs and bioactive compounds (AID 1345084). Note: nearly all actives have a fitted effect of over 55% in size. To be noted: Gynecologic cancer cell panel viability, ATPlite luminescence, 48 h; series mostly up to 57.5 µM; activity change, negative = cytotoxicity: at the top concentration. The text has this: National Center for Advancing Translational Sciences [NCATS] Assay Overview: Chemotherapeutic drug responses vary from cancer to cancer and from patient to patient. These variations could be caused by a number of factors including patient genomic background, tumor mutations, tumor heterogeneity, and aspects of drug treatment. Chemotherapeutic drug resistance is also a common issue and can lead to ineffective treatment and patient death. Here we have profiled the cell killing effects of thousands of compounds to characterize the responses in three gynecological cancers, identify cancer-selective compounds, and understand the diversity of responses to these compounds from pan-cancer suppressors to single cell line selective compounds. In this assay, we screened a 7,914 compound drug library that included approved drug and bioactive compounds in six ovarian, three cervical, and […] placental cancer cell lines using the ATPlite assay for cell viability. […] The cervical cancer cell lines included HeLa, Ca Ski, and C-33 A. The placental cancer cell lines included JEG-3. HEK 293T cells were used as the control cell line to determine the selectivity index. ATPlite is a luminescence based assay reliant on the conversion of a luciferase substrate to light in the presence of ATP. As a cytotoxic compound will suppress growth and decrease the number of cells, the concentration of ATP will decrease, and less light signal will be detected in the well.
Assay Protocol Summary: 1,000 cells in 4 uL of media were dispensed into white, solid bottom 1536-well plates using a Multidrop Combi (Thermo Scientific). The Assay plates were incubated for 16 hours at 37 C with 5% CO2 in assay plates, followed by the addition of 23 nL of DMSO or drug dissolved in DMSO. Each compound was assayed in five concentrations (0.092, 0.46, 2.3, 11.5, and 57.5 uM), using the automated Wako 1536 Pin Tool workstation and incubated at 37 C with 5% CO2 48 hours. 4 uL of ATPlite, the ATP monitoring reagent, was then added to the each well of the assay plates using the Multidrop Combi reagent dispenser followed by incubation for 15 minutes at room temperature. The resulting luminescence was measured using the ViewLux plate reader.
A general note: In qHTS, concentration-response curves come from the screen itself.
Consider `Nc1ccc(C(=O)O)cc1`, for which the “activity change, negative = cytotoxicity” value is -5.34%. Same read-out and setting: as for `Oc1ccc(Cl)c2cccnc12`, the figure is 35.4%; as for `CCN(CCCCOC(=O)c1ccc(OC)c(OC)c1)C(C)Cc1ccc(OC)cc1` (stereo not given), -18.1%. The same measure, in the same setting: with `C[C@]12CCC(=O)C=C1[C@@H]1C[C@@H]1[C@H]1[C@@H]3[C@@H]4C[C@@H]4[C@@]4(CCC(=O)O4)[C@@]3(C)CC[C@@H]12` the figure was 26.6%; with `CC1(C)OC[C@@H](COC(=O)CCc2ccc(OC[C@@H](O)CNCCNC(=O)N3CCOCC3)cc2)O1`, 1.43%; with `CCCOC(C(=O)OC1CCN(C)CC1)(c1ccccc1)c1ccccc1`, -4.86%. With `CC1=C(C(=O)OC(C)C)C(c2cccc([N+](=O)[O-])c2)C(C(=O)OC2CN(C(c3ccccc3)c3ccccc3)C2)=C(N)N1` (stereo not given), the “activity change, negative = cytotoxicity” value is 11.7%. Consider `COc1cc(-c2ccc(=O)[nH]n2)ccc1OC(F)F`, for which the “activity change, negative = cytotoxicity” value was -14.9%. `O=c1[nH]c(=O)n([C@H]2C[C@H](O)[C@@H](CO)O2)cc1C(F)(F)F`: the “activity change, negative = cytotoxicity” value was -8.48%.

Regarding `CN1CCN(C(c2ccccc2)c2ccccc2)CC1`, the Potency result was “inactive”. On to `CC1(C)O[C@@H]2C[C@H]3[C@@H]4CCC5=CC(=O)CC[C@]5(C)[C@@]4(F)[C@@H](O)C[C@]3(C)[C@]2(C(=O)CCl)O1`, for which the “activity change, negative = cytotoxicity” value is -17.1%. Still for that read-out and setting: as for `O=C(COc1ccc(Cl)cc1)N1CCN(Cc2ccc3c(c2)OCO3)CC1`, the figure is 3.75%. For `C[C@]12CCC(=O)C=C1CC[C@H]1[C@@H]3CC[C@](O)(C(=O)CO)[C@@]3(C)C[C@H](O)[C@@]12F`, the “activity change, negative = cytotoxicity” value was -21.6%. Turning to `CC(=O)[C@H]1CC[C@H]2[C@@H]3C[C@H](C)C4=CC(=O)CC[C@]4(C)[C@H]3[C@@H](O)C[C@]12C`, the “activity change, negative = cytotoxicity” value was 1.78%. On to `COC(=O)CCc1ccc(OCC(O)CNC(C)C)cc1` (stereo not given), for which the Potency entry is “inactive”. For `CCOC(=O)COc1ccc2c(C)c(CCN(CC)CC)c(=O)oc2c1Cl`, the “activity change, negative = cytotoxicity” value was -18.2%.

As to `O=C1OCCN1/N=C/c1ccc([N+](=O)[O-])o1`, the “activity change, negative = cytotoxicity” value is -6.19%.

As to `C=C1C(=C/C=C2\CCC[C@]3(C)[C@@H]([C@H](C)/C=C/[C@@H](O)C4CC4)CC[C@@H]23)C[C@@H](O)C[C@@H]1O`, the “activity change, negative = cytotoxicity” value is -4.82%. Regarding `CCN1CCC[C@H]1CNC(=O)c1c(OC)ccc(Br)c1OC`, the “activity change, negative = cytotoxicity” value is 2.08%. Turning to `CC(=O)OCC(=O)[C@@]12N=C(C)O[C@@H]1C[C@H]1[C@@H]3CCC4=CC(=O)C=C[C@]4(C)[C@H]3[C@@H](O)C[C@@]12C`, the “activity change, negative = cytotoxicity” value is -0.496%. As to `C[C@]12CC[C@H]3[C@@H](CCC4=CC(=O)CC[C@@]43C)[C@@H]1CC[C@@H]2C(=O)CO`, the “activity change, negative = cytotoxicity” value is -1.39%. Consider `CC(=O)CC(c1ccc([N+](=O)[O-])cc1)c1c(O)c2ccccc2oc1=O` (stereo not given), for which the “activity change, negative = cytotoxicity” value is 0.179%. For the compound `CCN(CC)CCOC(=O)C(c1ccccc1)C1CCCCC1` (stereo not given), the “activity change, negative = cytotoxicity” value was -15.7%.

For `OC(CCN1CCCCC1)(c1ccccc1)c1ccccc1`, the “activity change, negative = cytotoxicity” value is 4.68%. Consider `OC[C@H]1O[C@@H](n2cnc3c(=S)nc[nH]c32)[C@H](O)[C@@H]1O`, for which the “activity change, negative = cytotoxicity” value is 9.51%. For `Cc1nc2n(c(=O)c1CCN1CCC(c3noc4cc(F)ccc34)CC1)CCC[C@H]2O`, the Potency entry was “inactive”.

Regarding `CC(=O)N/N=C/c1ccc([N+](=O)[O-])o1`, the “activity change, negative = cytotoxicity” value is -1.28%. Same read-out and setting: as for `COC1=CC(=O)C[C@@H](C)[C@]12Oc1c(Cl)c(OC)cc(OC)c1C2=O`, the figure is -9.51%.

Turning to `CCCCCCCCCCOCC(O)CN` (stereo not given), the Potency was 31.6 µM (active). In the case of `NC(CS)C(=O)O` (stereo not given), the “activity change, negative = cytotoxicity” value was 5.52%. Regarding `OCc1ccccc1O`, the “activity change, negative = cytotoxicity” value was -1.04%.

`NC(CO)(CO)CO`: the “activity change, negative = cytotoxicity” value was -2.76%. For `CN(C)/N=N/c1nc[nH]c1C(N)=O`, the “activity change, negative = cytotoxicity” value is -5.3%.

Take `CCOc1ccc(Cc2nccc3cc(OCC)c(OCC)cc23)cc1OCC`: the “activity change, negative = cytotoxicity” value was -29.2%.

Consider `OC[C@@H](O)[C@@H](O[C@@H]1O[C@H](CO)[C@H](O)[C@H](O)[C@H]1O)[C@H](O)[C@@H](O)CO`, for which the “activity change, negative = cytotoxicity” value is 6.68%. With `c1ccc(OCc2ccc(CCCN3CCOCC3)cc2)cc1`, the “activity change, negative = cytotoxicity” value is 1.43%. As for `CC1=C(C(=O)O)N2C(=O)[C@@H](NC(=O)[C@H](N)c3ccc(O)cc3)[C@H]2SC1`, the “activity change, negative = cytotoxicity” value was -3.03%. The same measure, in the same setting: with `Cc1cc(=O)n(-c2ccccc2)n1C` the figure was -0.907%; with `COc1cc(/C=C/C(=O)O[C@H]2CC[C@]34C[C@]35CC[C@]3(C)[C@@H]([C@H](C)CCC=C(C)C)CC[C@@]3(C)[C@@H]5CC[C@H]4C2(C)C)ccc1O`, -3.89%; with `COc1c2occc2c(OC)c2c(=O)cc(C)oc12`, 6.77%.
